SMILES strings stand for the structures. About 460 (31%) of roughly 1,500 compounds were called active.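 Rule for the calls: active = viability at or below 80% at any tested concentration, marking the compound as toxic; inactive = the rest.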 Only a sample is shown. Potency and affinity values are given separately.

This is an account of results in PubChem BioAssay AID1117359 (Southern Research Institute, 2015).

This assay in a line: viability loss in THP-1 monocytes – THP-1 cells, cytotoxicity control for Vif-APOBEC3G degradation inhibitor project, dose response (AID 1117359). The following applies: THP-1 viability, CellTiter-Glo luminescence, 72 h; series mostly up to 40 µM; viability: at the top concentration.
Take `CCOC(=O)C1CCCN(C(=O)c2cc(-c3ccco3)nc3ccccc23)C1` (centres undefined): the “viability” value is 91.6% (inactive).

For `Cc1nn(Cc2ccccc2)c(C)c1/C=N/NC(=O)c1ccccc1O`, the “viability” value is 96.5% (inactive).

For `C=C(C)C(=O)Nc1cccc(C2=NOC3(C2)C[C@@H](C(N)=O)N(C(=O)/C=C/CC)C3)c1` (some centres undefined), the “viability” value is 101% (inactive).

Consider `O=C1N=C(N2CCOCC2)SC1=Cc1ccco1`, for which the “viability” value was 88.8% (inactive).

Take `O=C(/C=C/c1ccco1)c1cccnc1`: the “viability” value was 101% (inactive).

As for `COc1cc(-n2cnnn2)ccc1S(=O)(=O)N1CCOCC1`, the “viability” value is 106% (inactive).

As to `O=[N+]([O-])c1ccc(Cl)c(S(=O)(=O)Nc2cccc(S(=O)(=O)NC3=NCCC3)c2)c1`, the “viability” value was 116% (inactive).

Consider `CN1CCN(/C=C(\C#N)S(=O)(=O)c2ccc(Cl)cc2)CC1`, for which the “viability” value was 95.5% (inactive).

For the molecule `CC(C)(C)NC(=O)/C(=C/c1ccco1)c1ccccc1`, the “viability” value is 106% (inactive).

In the case of `COc1ccc(CN2CCSCC2)cc1C`, the “viability” value is 90.2% (inactive).

As to `COc1ccc(C(=O)CSc2nnc3n2CCCN3C(=O)Nc2ccccc2)cc1`, the “viability” value was 91% (inactive).

For `CCC1=NN2C(=N)/C(=C\c3cccn3-c3cccc(Cl)c3)C(=O)N=C2S1`, the “viability” value is 92.3% (inactive).

Consider `O=C(Nn1cnnc1)c1cc(-c2cccc(Br)c2)nc2ccccc12`, for which the “viability” value is 101% (inactive).

Take `CC(C)Cn1c(SCC(=O)Nc2cccnc2Cl)nnc1-c1ccco1`: the “viability” value is 99.8% (inactive).

`CC(CNc1ccccc1O)C(=O)O` (centres undefined): the “viability” value was 90.3% (inactive).

As to `C=CCc1cc(Cl)ccc1OC(=O)Nc1cccc(Cl)c1`, the “viability” value was 86.7% (inactive).

For `[O-]/[N+](=C\C=C\c1ccccc1)c1ccccc1`, the “viability” value was 95.6% (inactive).

For `O=C(COC(=O)C12CC3CC(CC(Br)(C3)C1)C2)Nc1ccc2[nH]c(=O)[nH]c2c1`, the “viability” value was 87.7% (inactive).

Take `Cc1cccc(NC(=O)CSc2nnc(CCC(=O)Nc3ccc(C)c(Cl)c3)n2C)c1`: the “viability” value was 99.7% (inactive).

In the case of `N=C1C=CC=C2C1=NC1(CCCCC1)N2O`, the “viability” value was 91.8% (inactive).

Consider `CC(=O)c1ccc(N2C(=NC(=O)C3CCCO3)SC3CS(=O)(=O)CC32)cc1` (centres undefined), for which the “viability” value was 102% (inactive).

Regarding `C[C@@H]1NC(=O)[C@H](CCC(N)=O)NC(=O)c2cc([N+](=O)[O-])cc(I)c2NCCC[C@@H](C(N)=O)NC1=O`, the “viability” value is 97% (inactive).

On to `Cn1cc(CN2CCN(CCO)CC2)c(-c2ccc(Oc3ccccc3)cc2)n1`, for which the “viability” value is 89.5% (inactive).

In the case of `O=C(CSc1nnc(Cc2ccc(Cl)cc2)o1)Nc1ccccc1`, the “viability” value was 101% (inactive).

Regarding `COc1ccccc1N1C(=O)CC(Nc2ccc(N3CCOCC3)cc2)C1=O` (centres undefined), the “viability” value is 113% (inactive).

For `COc1cccc(CNCC(=O)Nc2ccc(N3CCOCC3)cc2)c1`, the “viability” value was 105% (inactive).

For the molecule `O=C(CC1C(=O)NCCN1Cc1ccc(F)cc1)NCCN1CCCc2ccccc21` (centres undefined), the “viability” value is 93.5% (inactive).

Turning to `CCc1cccc(NC(=O)CCS(=O)(=O)c2ccc(Br)cc2)c1`, the “viability” value was 87.2% (inactive).

Take `O=C(CSc1nccc(=O)[nH]1)Nc1ccc2c(c1)OCCO2`: the “viability” value is 103% (inactive).

In the case of `COc1ccc(NC(=O)C2CCCNC2)cc1OCC(C)C` (centres undefined), the “viability” value was 96% (inactive).

Consider `Cc1cc(/C=C2\SC(=S)NC2=O)c(C)n1-c1ccccc1`, for which the “viability” value was 106% (inactive).

`Cc1c(C)n(C(=O)CSc2nc3ccccc3[nH]2)c2ccccc12`: the “viability” value is 102% (inactive).

As for `COc1ccc(C(=O)NC2CC3CCCC(C2)N3CC(C)C)cc1` (centres undefined), the “viability” value was 108% (inactive).

Turning to `Cc1ccc(NC(=O)CSc2nnc([C@H](C)NC(=O)OC(C)(C)C)o2)c(C)c1`, the “viability” value was 86.8% (inactive).

In the case of `CCOc1cc(C(C(=O)NCC2CCCO2)N(C(=O)Cn2nnc3ccccc32)c2cccc(OC)c2)ccc1O` (centres undefined), the “viability” value was 98.6% (inactive).

`COc1cc(/C=C2/C(=O)N(c3ccc(Br)cc3)N=C2C)cc(OC)c1OC`: the “viability” value was 92.3% (inactive).

Take `O=C1NCC(O)=C1C=NC12CC3CC(CC(C3)C1)C2`: the “viability” value was 97.2% (inactive).

`CCN(CC)C(=O)CN1C(=O)C2(NC(=O)c3ccccc3N2)c2ccccc21` (centres undefined): the “viability” value was 93.6% (inactive).

Take `CCc1cc2c(=O)n(-c3ccc(C)cc3)cnc2s1`: the “viability” value is 89.1% (inactive).

For the molecule `CC(=O)NC1=NC(=O)/C(=C/c2cc(C)n(-c3cccc(C(=O)O)c3)c2C)S1`, the “viability” value is 92.4% (inactive).

`O=C1NC(c2cccc(Br)c2)=N/C1=C\c1ccco1`: the “viability” value was 88.8% (inactive).

Turning to `Nc1ccccc1NC1=CC(=O)CC(c2ccco2)C1` (centres undefined), the “viability” value is 102% (inactive).

As to `O=C1CC(c2ccco2)CC(O)=C1C=Nc1cc(Cl)ccc1Cl` (centres undefined), the “viability” value was 86.1% (inactive).

`O=C1CCC/C(=N\NC(=O)c2ccc(COc3cccc4cccnc34)cc2)C1`: the “viability” value is 89.2% (inactive).

Turning to `O=C(NN(C(=O)c1ccccc1)c1ccccc1)c1ccccc1`, the “viability” value is 105% (inactive).

Consider `Oc1ccc(/C=N/N2CCCCC2)c(O)c1`, for which the “viability” value was 89.5% (inactive).

Regarding `S=c1[nH]nc(C2CC2)n1Cc1ccco1`, the “viability” value is 110% (inactive).

Regarding `CCC(C)[C@H](NC(=O)Nc1ccccc1F)C(=O)OC` (some centres undefined), the “viability” value was 87% (inactive).

Take `Cc1nc2ccccc2n2c(O)c(CC(=O)O)cc12`: the “viability” value is 102% (inactive).

`O=S(=O)(O)c1cc(Cl)cc(N=Nc2ccc(O)cc2O)c1O`: the “viability” value was 112% (inactive).

Regarding `Cc1nc2ccc(NS(=O)(=O)c3ccc(F)cc3F)cc2s1`, the “viability” value is 83.6% (inactive).

In the case of `CC(C)CN(C(=O)CN1CCN(c2ccc(O)cc2)CC1)c1c(N)n(CC(C)C)c(=O)[nH]c1=O`, the “viability” value is 90.8% (inactive).

Turning to `O=c1oc2c(O)c(O)cc3c(=O)oc4c(O)c(O)cc1c4c23`, the “viability” value was 81.6% (inactive).

Regarding `CN(Cc1ccccc1)C(=O)C1CCCN1S(=O)(=O)c1ccc2c(c1)n(C)c(=O)c(=O)n2C` (centres undefined), the “viability” value is 104% (inactive).

As for `CC1(C)Cc2nc3sc(C(=O)O)c(N)c3cc2CS1`, the “viability” value is 85.6% (inactive).

`O=c1cc2oc3cc(O)c(O)cc3c(-c3ccccc3O)c-2cc1O`: the “viability” value is 84.8% (inactive).

`COCCn1c(SCC(=O)Nc2cc(C)on2)nc2cc(Cl)ccc2c1=O`: the “viability” value is 95.7% (inactive).

As for `CCCCS(=O)(=O)N1CCCC(C(=O)N2CCOCC2)C1` (centres undefined), the “viability” value is 91.6% (inactive).

As to `COc1ccc(S(=O)(=O)NNC(=O)c2sccc2-n2cccc2)cc1`, the “viability” value was 93.2% (inactive).

On to `COc1ccc(NS(=O)(=O)c2cccc(C(=O)NNC(=O)c3cccn3C)c2)cc1`, for which the “viability” value is 96.1% (inactive).

With `Cc1ccc(C(=O)O)cc1-c1ccc(/C=C2/NC(=O)N(c3ccccc3)C2=O)o1`, the “viability” value is 104% (inactive).

Take `COC(=O)C1C(O)=C(C=Nc2ccc(N)cc2)C(=O)CC1(C)C` (centres undefined): the “viability” value is 86.8% (inactive).

Take `COc1ccc(/C(O)=C2/C(=O)C(=O)N(c3ccccn3)C2c2ccc(F)cc2)cc1` (centres undefined): the “viability” value was 88.5% (inactive).

Regarding `Cc1cc(O)c(C(C)C)cc1N=Cc1ccc([N+](=O)[O-])cc1`, the “viability” value was 86% (inactive).

Consider `COC(=O)C1=C(O)/C(=C/c2cccc(OC)c2O)N=C1C`, for which the “viability” value is 119% (inactive).

Turning to `O=[N+]([O-])/C(C(Cl)=C(Cl)Cl)=C(/NC1CC1)Sc1ccccc1`, the “viability” value is 80.3% (inactive).

Turning to `CN1OC[C@@H]2CN(C(=O)C(C)(C)C)[C@H](c3cccc(Oc4ccccc4)c3)C[C@@H]21`, the “viability” value was 81.6% (inactive).

In the case of `COc1ccc(C2CC(=O)Oc3cc(OC)ccc32)cc1` (centres undefined), the “viability” value is 97% (inactive).

Regarding `Cc1ccc(C(=O)C2=C(O)C(=O)N(c3ncccn3)C2c2ccc(F)cc2)o1` (centres undefined), the “viability” value was 98.4% (inactive).
